# From the OligoGym collection
# Biological target: REPS2
# Assay: pooled miR-30 sensor sort-seq; sequence = guide strand
# Details: shRNA
# Also: reference of the scale not given here.
row,Sequence,sensor-assay potency score (higher = more potent)
1,TTCTTGATGAACCTCCTTGAGC,-1.27
2,TGTTCTTCTGTTATCCTCCAGG,-0.549
3,TTATCCTCATCGTCCATTCTTT,-0.725
4,TCGTTCTTGATGAACCTCCTTG,-0.785
5,TTCTGTGATCTGGTGCAGCGTC,-0.566
6,TTCTTTGACATCATAAAGCGAG,-0.889
7,ATTGACATAGTACTCGCGCTGT,0.431

# Biological target: RERG
# Assay: as above
# Details: shRNA
row,Sequence,sensor-assay potency score (higher = more potent)
1,TTAATTTGCTTGTCTTTTGGAC,-0.0136
2,AACAACTTCATCATCGATGGTT,-0.0718
3,TTCTACATCTTCTACTAGCATT,-1.27
4,TTAGACACATTTATTCAGCTGT,0.3
5,TTGCCCTGCACCATCCTCCGGC,-0.458
6,TTTGATCTCATCTAGGATGTTC,0.194
7,TAATTTTTCTTACTGTACCTGG,0.0466
8,TCTTCTGTGCTAACCTGCCTGG,-0.541
9,TTTGTTTCCAACCAAGATGAGA,-1.39
10,TTGACATGCGTGGTGGAGCTGC,-0.453
11,TAGAGTTCCTTCTATTTCCTGT,0.463
12,TAATTCTACATCTTCTACTAGC,-0.25

# Biological target: REST
# Assay: as above
# Details: shRNA
row,Sequence,sensor-assay potency score (higher = more potent)
1,TTTCACTTTTGAGACATCCATT,-1.15
2,TTGAACTGTAAATATCTGGAGC,-0.111
3,TTTGCTGTAATCTTTTCCCTTT,-0.0854
4,TTGGTCTTCGAGCTCTTGCCTT,-0.836
5,TAGATTTGAAGTGATACTGTAG,0.294
6,TTCATCTTCATCAATTTCCTGA,0.487
7,TATCTTAACAGGTTCCTTCTGG,0.123
8,TTTCTTAGCACTGTGAACTCTG,0.443
9,TATCTGAACAGGCTCCTTCTGG,-0.749
10,TATTTGAACTGTAAATATCTGG,-0.000404
11,TTCAATAAGGACTTGCTCCTTC,0.499
12,TACACTTGTAGACTCGCTCATT,-0.726

# Biological target: RET
# Assay: as above
# Details: shRNA
row,Sequence,sensor-assay potency score (higher = more potent)
1,TCGTCGTACACGGTCACCGGGA,-0.762
2,TTGGGTCTCCACAACATCGCAG,-0.15
3,TTCCGGTTGAGAACCAGCCTAT,-0.898
4,TTGTCTGGCCTCTCCATCCGGT,-0.338
5,TAGAGTTTGTTTTCAATCCATG,-0.723
6,TTGGATATCTTGGAAACCCAGT,-0.723
7,TTTAACTGGAATCCGACCCTGG,0.235
8,TACAATTTGATGACATGTGGGT,0.209
9,TAAACATCTCGGGACAAGCCGA,-0.999
